Bioassay records (PubChem)
SKN-1 inh: C. elegans SKN-1 inhibition | C. elegans VP596 Pgst-4::GFP/RFP ratio, acrylamide-induced, 24 h | inhibition, % at 21.8 µM | 0.49% of 360,000 active | AID 624304;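 active = interference check ratio from 0.5 to 1.5 plus GFP to RFP signal ratio inhibition reaching or exceeding a fixed threshold, cut at about 30% in these data, passing the limit was not always enough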
RAM network inh: yeast RAM network inhibition | S. cerevisiae dse1pr::URA3 reporter, 5-FOA growth OD615, 2 d; analog-sensitive cbk1-as2 kinase mutant strain | inhibition, % at 50 µM | 1.8% of 190,000 active;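 active = inhibition above a set limit, 3 SD over mean compound inhibition, cut at about 8.4% in these data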;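 also: 0% = DMSO-only wells with no growth and 100% = 10 µM 1-NA-PP1 full growth; inhibition rescues growth on 5-FOA so higher OD means more RAM inhibition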
EP2 mod: EP2 receptor (human) modulation; 0.83% of 260,000 active; EP2-expressing cells, cAMP HTRF FRET, PGE2 co-stimulation; induction, % at 25 µM; P43116; AID 940;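 active = compounds whose cAMP rise, as percent of the full-agonist control response, exceeds 60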;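 also: rat C6 glioma line stably carrying human EP2 under a CMV promoter; the protocol text gives 20 µM as final concentration; 100% = response of wells given 1 µM PGE2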
Target sequence (P43116 whole entry, looked up): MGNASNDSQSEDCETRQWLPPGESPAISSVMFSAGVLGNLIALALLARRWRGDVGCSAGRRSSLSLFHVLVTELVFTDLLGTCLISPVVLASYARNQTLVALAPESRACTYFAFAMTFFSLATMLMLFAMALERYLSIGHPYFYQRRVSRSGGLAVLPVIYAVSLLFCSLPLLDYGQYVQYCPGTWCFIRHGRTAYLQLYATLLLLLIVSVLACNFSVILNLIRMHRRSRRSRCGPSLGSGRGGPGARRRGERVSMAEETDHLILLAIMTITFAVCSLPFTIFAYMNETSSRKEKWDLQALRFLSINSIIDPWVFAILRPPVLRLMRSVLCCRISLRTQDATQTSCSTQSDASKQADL
PG9 Ab binder: PG9 antibody binding by small molecule. inhibition, % at 6.7 µM. AID 624416. 0.43% of 360,000 active. TR-FRET gp120-PG9 antibody binding; in the data active = inhibition above about 8.5%
EP2 antag: inhibitors of human EP2 prostaglandin E2 receptor; P43116; 0.52% of 260,000 active; inhibition, % at 25 µM; C6 glioma cells expressing human EP2, cAMP TR-FRET; cells stimulated with saturating PGE2; AID 1422;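 active = percent inhibition above 40 after rounding to a whole number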;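 also: rat C6 glioma host cells with rolipram phosphodiesterase inhibitor present; the protocol text gives 20 µM as final concentration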
Rev-erbA mod: Rev-erb alpha (human) modulation. AID 1259318. activity, % at 10 µM. P20393. Rev-erbα–FITC-DNA binding, fluorescence polarization, 90 min. 0.79% of 370,000 active;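 active = activity above about 14%, limit read from the data; passing the limit was not always enough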;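 also: 0% = DMSO wells with 35 nM protein and 100% = DMSO wells with 750 nM protein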
* marks the source's active call; other numbers are inactive results; . = no result given. Rows were chosen to be rich in hits. Some 2.9% of all compounds tested hit in one or more screens of this group.

SMILES	SKN-1 inh	RAM network inh	EP2 mod	PG9 Ab binder	EP2 antag	Rev-erbA mod
CCOC(=O)/C(C#N)=C1\Nc2ccccc2N=C1N(CC(C)C)CC(C)C	6	8.9*	42	-1	.	4
Oc1cc(O)c2c(c1)O[C@@H](c1ccc(O)c(O)c1)[C@H](O[C@@]1(c3cc(O)c(O)c(O)c3)Oc3cc(O)cc(O)c3[C@H](O)[C@H]1O)C2	.	.	12	.	57*	.
COc1ccc(C2CC(c3c(-c4ccccc4)c4cc(Cl)ccc4[nH]c3=O)=NN2C(=O)CCC(=O)O)cc1 (configuration not stated)	-9	9.1*	26	0	7	-1
COc1cc2c3cc1Oc1c(OC)c(OC)cc4c1[C@@H](Cc1ccc(O)c(c1)Oc1ccc(cc1)C[C@@H]3N(C)CC2)CN(C)C4	.	.	1	.	48*	.
COC(=O)[C@H]1CN(C(=O)CCc2ccco2)C[C@@H]1c1ccc(F)cc1	.	.	-1	.	.	.
C=CCn1c(SCC(=O)Nc2ccc(F)cc2)nc2sc(C)c(C)c2c1=O	.	.	-33	.	14	.
CCCCNS(=O)(=O)c1ccc2nc(SCC(=O)Nc3ccccc3Cl)[nH]c2c1	6	9.4*	11	0	11	0
Cn1c(=S)n(/N=C/c2ccc3c(c2)OCO3)c2ccccc21	7	4	64*	-2	7	-3
CC(NCc1ccc(OCCO)cc1)c1ccc2c(c1)OCCCO2 (configuration not stated)	.	.	-69	.	4	.
O=C(CSc1nnc(-c2ccccc2)o1)c1ccc2c(c1)OCCO2	-14	8.4*	-33	-2	15	2
CC1=NN(C(=O)c2ccncc2)C(=O)[C@@H]1N=Nc1ccc2ccccc2c1	.	.	-21	.	58*	.
C=C(C)COc1ccc(-c2n[nH]c(C)c2-c2ccc(Br)cc2)c(O)c1	12	10*	-10	0	-8	5
CCOc1nc(SCCOc2ccc(C)cc2)nc(N(C)C)n1	20	2	38	0	12	0
O=C1CNCCCN2CCN(CCCNCC(=O)Nc3ccc(cc3)S(=O)(=O)c3ccc(cc3)NC(=O)CNCCCN3CCN(CCCNCC(=O)Nc4ccc(cc4)S(=O)(=O)c4ccc(cc4)N1)CC3)CC2	.	.	7	.	42*	.
CC1Cc2cc(C(O)CN3CCN(c4ccccc4)CC3)ccc2O1 (configuration not stated)	.	.	-43	.	6	.
CCn1c(COc2ccccc2)nnc1SCC(=O)Nc1sc2c(c1C#N)CCCC2	.	.	28	.	6	.
CCOCCn1c(=NC(=O)c2cc3ccccc3oc2=O)sc2cc(S(N)(=O)=O)ccc21	5	8.9*	24	-2	8	1
COCCNC(=O)C1CC(c2ccccc2O)=NO1 (configuration not stated)	.	.	-18	.	15	.
Cc1oc(C(=O)NC2(c3ccc(F)cc3)CCCC2)cc1CN1CCOCC1	.	.	-45	.	4	.
CCOc1ccc2[nH]c(=O)c(C(c3nnnn3C3CCCC3)N3CCCc4ccccc43)cc2c1 (configuration not stated)	.	.	74*	.	10	.
CCn1c(SCC(=O)Nc2ccc(NC(=O)C(C)(C)C)cc2)nnc1-c1cccnc1	.	.	-16	.	14	.
COC(=O)c1cc(-c2ccc(C=C3C(=O)OC4(CCCC4)OC3=O)o2)ccc1Cl	.	.	-107	.	88*	.
COC(=O)CSc1nc(N)c(C#N)c(-c2ccco2)c1C#N	20	4	-29	1	19	0
COc1cc2c(cc1NC(=O)c1ccc(F)cc1F)oc1ccccc12	.	.	-21	.	9	.
CC[C@H](Cn1nc(-c2cccs2)ccc1=O)NC(=O)Cn1nc(C)c2ccccc2c1=O	.	.	-15	.	.	.
SMILES	SKN-1 inh	RAM network inh	EP2 mod	PG9 Ab binder	EP2 antag	Rev-erbA mod
O=C(Nc1ccc2c(c1)CN(C(=O)Nc1ccc(F)cc1)CC2)c1ccccn1	38*	.	.	-2	.	1
O=c1[nH]c2cc3c(cc2cc1CN(Cc1cccs1)Cc1nnnn1C1CCCCC1)OCO3	.	.	21	.	17	.
COc1cc(Cl)c(C)cc1NC(=O)c1cccc(OC)c1OC	11	10*	-13	-1	14	5
O=C(O)C1C(c2ccccc2)C(C(=O)OCCCO)C1c1ccccc1 (configuration not stated)	10	3	28	0	7	-1
O=C(CSc1nc(COc2ccccc2)nc2sc3c(c12)CCCC3)N1CCCC1	.	.	44	.	18	.
CCC(=O)Nc1ccc(NC(=O)CSc2nc(C3CC3)nc3sc(C)c(C)c23)cc1	.	.	-3	.	6	.
O=C(c1cnccn1)N1CCC(n2nnc(-c3ccc(F)cc3)n2)CC1	.	.	-38	.	.	.
Cc1ccc(/C=C/C(=O)O)cc1S(=O)(=O)NCCCO	25	0	13	-2	5	-5
Cc1ccc2oc(=O)c3cnn(CC(=O)N4CCN(c5ccccc5)CC4)c3c2c1	-6	3	-40	1	17	2
CCOc1ccccc1CNc1ccc(O)cc1	42*	0	22	-10	7	-3
CCOC(=O)CSc1n[nH]c(CNc2cccc(C)c2)n1	.	.	0	.	12	.
O=Cc1cc2ccccc2nc1SCc1ccc(Cl)c(Cl)c1	-17	8.6*	47	-1	12	1
Cc1cc2cc(CN(Cc3ccc4c(c3)OCO4)C(=O)c3cnccn3)c3nnnn3c2cc1C	20	4	-21	1	14	6
Brc1ccc(CSc2ccc3nnc(-c4ccccn4)n3n2)cc1	12	9.9*	-35	-1	4	0
Cc1cc(-c2cc(N)c(=O)n(CC(=O)Nc3ccc(F)c(F)c3)n2)c(C)o1	.	.	-101	.	10	.
COc1ccc2c(c1)NC1(CCN(C(=O)c3csc4c3CCCC4)CC1)c1cccn1-2	.	.	-56	.	7	.
CC1CC/C(=C\c2ccc3c(c2)OCO3)C(=O)/C1=C/c1ccc2c(c1)OCO2 (configuration not stated)	0	10*	25	-2	13	3
Nc1c(S(=O)(=O)O)cc(S(=O)(=O)O)c2ccc(N=Nc3ccccc3)c(O)c12	.	.	1	.	52*	.
Cc1ccc(-c2nnn(C3CCN(C(=O)Cc4nonc4C)CC3)n2)cc1	.	.	-45	.	.	.
O=C(NN1C(=O)/C(=C/c2ccc(O)cc2)SC1=S)c1ccccc1O	-1	.	.	-1	.	16
COC(=O)C(=Cc1ccc(OCc2ccc([N+](=O)[O-])cc2)c(OC)c1)C(=O)OC	0	9.2*	-55	0	12	-5
FC(F)(F)c1ccc(N=Cc2sc(N3CCOCC3)nc2-c2ccccc2)cc1	5	3	34	2	46*	0
